Screening data from PubChem.
Tg IFNy HTS: inhibitors of Toxoplasma gondii growth with IFN-gamma | Toxoplasma gondii growth in IFN-gamma-treated host cells; active compounds read low | activity change, negative = inhibition, % (concentration not given with the values) | 3.8% of 69,000 active | AID 1259416; in the data active means activity change below about -70%, passing the limit was not always enough;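 further: host cells are HeLa cells infected with Toxoplasma gondii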
* marks the source's active call; other numbers are inactive results; ! = not confirmed by another sample. Many of the other results were omitted from the sample, so hits are more common in it than they were.

COc1ccc(S(=O)(=O)N(C)C[C@@H]2Oc3c(NC(=O)c4nc5ccccc5s4)cccc3C(=O)N([C@H](C)CO)C[C@@H]2C)cc1 was read as Tg IFNy HTS -40.
Screening O=C(CSc1nc2c(c(=O)n1-c1ccccc1)SCC2)Nc1ccc(-c2ccccc2)cn1 returned Tg IFNy HTS -73*.
Screening O=c1[nH]c2ccccc2nc1/C=C/c1cccs1 returned Tg IFNy HTS -8.
For N[C@@H]1CCCCN(c2c(F)cc3c(=O)c(C(=O)O)cn(C4CC4)c3c2Cl)C1 the results were Tg IFNy HTS -9.
O=C(CSCc1ccccc1)OCc1nc2ccccc2s1 was read as Tg IFNy HTS 1.
Cc1ccc2c(CC(=O)NCCC3CN(C)CCO3)coc2c1 (stereo not drawn) was read as Tg IFNy HTS 0.
Cc1ccc(C(=O)Nc2ccc(-c3nc(Cn4cccn4)c(C)o3)cc2)c(C)c1 was read as Tg IFNy HTS -59.
Screening COc1ccc(S(=O)(=O)N(C)Cc2nonc2C)cc1NC(C)=O returned Tg IFNy HTS 7.
CCCOC1CCCN(Cc2cc3cc(OC)ccc3[nH]c2=O)C1 (stereo not drawn) was read as Tg IFNy HTS -2.
CCOc1ccccc1-c1nc(Cc2noc(-c3ccccc3)n2)c(C)o1 was read as Tg IFNy HTS -101*.
`Cc1cccc(C2c3[nH]c4ccccc4c3CCN2Cc2ccc(C#CC(C)(C)O)cc2)n1` (stereo not drawn) gave Tg IFNy HTS 27.
`Cc1oc(-c2ccc(OC(C)C)cc2)nc1CSc1nc2ncccc2o1` gave Tg IFNy HTS -96*.
Screening COc1ccc(C(=O)NCCc2csc(-c3cccc(F)c3)n2)cc1OC returned Tg IFNy HTS 32.
For O=C(c1ccc2c(c1)OCO2)N1CCC(n2cc(-c3ccccn3)nn2)CC1 the results were Tg IFNy HTS 30.
`CCn1c(SCc2nc(-c3ccccc3)oc2C)nc(=O)c2c(C(=O)OC)cc(C)nc21` gave Tg IFNy HTS inactive.
`CN(C)CCC=C1c2ccccc2CCc2ccccc21` gave Tg IFNy HTS -75*!.
`O=C(O)c1ccc2c(c1)nc(Nc1cccc(Cl)c1)c1ccncc12` gave Tg IFNy HTS -73*.
Cc1nccn1CCCNC(=O)c1cc2nc3c(c(C(F)(F)F)n2n1)CCCC3 was read as Tg IFNy HTS 5.
For COc1ccc(-c2nc(Nc3ccc(F)cc3)c3ccccc3n2)cc1 the results were Tg IFNy HTS -28.
Screening Cc1oc(-c2ccc(C(=O)NCCc3ccccc3)cc2)nc1CN1CCc2ccccc21 returned Tg IFNy HTS -127*.
Screening CC1Cc2ccccc2N1S(=O)(=O)c1cc2c3c(c1)CCC(=O)N3CCC2 (stereo not drawn) returned Tg IFNy HTS 4.
For CC[C@@H]1C/C=C\C[C@@H](C(C)C)NC(=O)CCC(=O)N1 the results were Tg IFNy HTS -25.
For CCCCOC(=O)c1ccc(NC(=O)Nc2ccc(Cl)c(Cl)c2)cc1 the results were Tg IFNy HTS -62.
Screening O=C1N(CC2CC2)CCC12CCN(c1ncccn1)CC2 returned Tg IFNy HTS 19.
Cc1cccc(C(=O)NCCc2csc(-c3cccc(F)c3)n2)c1 was read as Tg IFNy HTS -75*.
O=C(Cn1ncc2c(N3CCCCCC3)ncnc21)NCc1ccc(F)c(Cl)c1 was read as Tg IFNy HTS 3.
O=C(NCc1cccc(F)c1)c1nc(CS(=O)(=O)c2ccc(Cl)cc2)no1 was read as Tg IFNy HTS -87*.
`O=C1C[C@H]2CC[C@@H](CN1)N2C(=O)CCn1nnc(-c2ccccc2)n1` gave Tg IFNy HTS -39.
For COc1ccccc1/C=C/CN1CCNC(C(=O)N2CCCC2)C1 (stereo not drawn) the results were Tg IFNy HTS 2.
Screening O=C1NC(=O)C(c2cnc3ccccn23)=C1c1cn2c3c(cc(F)cc13)CN(C(=O)N1CCCCC1)CC2 returned Tg IFNy HTS -87*.
Screening COc1ccc(OC)c(-c2noc(-c3c(O)c4ccccc4[nH]c3=O)n2)c1 returned Tg IFNy HTS 35.
Screening O=S(=O)(NCCc1csc(-c2cccc(F)c2)n1)c1ccc(Cl)cc1 returned Tg IFNy HTS -24.
`Cc1ccccc1CCNC(=O)c1ccc(-c2nc(CN3CCN(c4ccccc4)CC3)c(C)o2)cc1` gave Tg IFNy HTS -71*.
Screening Cc1ccc2[nH]c(=O)c(-c3nc(-c4ccccc4)no3)c(O)c2c1 returned Tg IFNy HTS 3.
`CC(c1ccccc1)n1c(SCC(=O)O)nnc1C1CCOCC1` (stereo not drawn) gave Tg IFNy HTS 8.
`CCN1c2cc(C)ccc2-n2cccc2C12CCN(C(=O)Nc1ccccc1)CC2` gave Tg IFNy HTS -13.
For Clc1ccc(CSc2nnc(-c3c[nH]c4ccccc34)o2)cc1 the results were Tg IFNy HTS -58.
For Cc1occc1C(=O)N1CCC(N(C)Cc2ccccc2)CC1C(=O)O (stereo not drawn) the results were Tg IFNy HTS 11.
CCOCCCNC(c1ccccc1)c1ccncc1 (stereo not drawn) was read as Tg IFNy HTS 3.
Screening COc1cncc(C(=O)Nc2ccc(Cl)cc2)c1 returned Tg IFNy HTS 30.
For N#Cc1nccnc1SCc1ccc(Cl)cc1Cl the results were Tg IFNy HTS -30.
Screening O=c1[nH]nc(CCCO)n1C1CCCC1 returned Tg IFNy HTS -5.
For CCOc1ccc(OCCSc2nc3ccccc3[nH]2)cc1 the results were Tg IFNy HTS 12.
`S=C(NCCCn1ccnc1)Nc1cc(Cl)ccc1Cl` gave Tg IFNy HTS 30.
`CN(Cc1ccc2c(c1)OCCO2)Cc1cc(-c2ccccc2)no1` gave Tg IFNy HTS -1.
Cc1nc(-c2ccc(F)cc2)sc1-c1ccc(SCc2ccc(Cl)c(Cl)c2)nn1 was read as Tg IFNy HTS 0.
`COc1ccc2nc(C)cc(Nc3ccccc3O)c2c1` gave Tg IFNy HTS -63.
Screening COc1ccc(-c2c(N)n[nH]c2C)cc1OC returned Tg IFNy HTS -14.
For COc1ccc(C(=O)Nc2ccc(-c3nc(-c4cc(C)ccc4C)co3)cc2)cc1OC the results were Tg IFNy HTS 7.
CC(C)OC(=O)c1cn(Cc2c(F)cccc2F)c2sc(-c3ccc(NC(=O)C(C)C)cc3)c(CN(C)Cc3ccccc3)c2c1=O was read as Tg IFNy HTS -80*.
Screening CCc1csc(-c2ccc(N3CCN(C(=O)C4CCN(C(C)=O)CC4)CC3)nc2)n1 returned Tg IFNy HTS 11.
Screening CN(Cc1nnc(-c2ccccc2)o1)C(=O)c1ccc(-n2cccn2)nc1 returned Tg IFNy HTS 7.
For CCn1c(CN2CCOCC2)nc2ccccc2c1=O the results were Tg IFNy HTS 15.
For Cc1nn(-c2ccccc2)c2c1c(=O)n(C)c1ccccc21 the results were Tg IFNy HTS -41.
